The campaign covered roughly 5,500 compounds. About 2,000 (36%) were called active. About 18% were inconclusive and are not listed. Rule as the data show it: active = normalized growth mostly below about 0.91 (no sharp cut-off); inconclusive = no clear call, values can overlap the other calls; inactive = mostly above about 0.92. The list shows a part of the results.
Test: chemical genetic growth profiling, strain panel (AID 1159580);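 also: tested at 20 µM; growth read once vehicle control cultures reached saturation at 30 °C; 1 = growth at the plate median or of vehicle wells; lower values mean less growth of the strain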
Details: growth OD

Measured: normalized growth

COC1=CC(=O)C=C(OC)C1=O
inactive: S. cerevisiae deletion strains, locus YKL009W, strain mrt4, hits give low values 0.956 | S. cerevisiae deletion strains, locus YKL068W, hits give low values 0.972 | S. cerevisiae deletion strains, locus YKL085W, strain MDH1 (second series), hits give low values 0.981 | S. cerevisiae deletion strains, locus YKL085W, strain MDH1, hits give low values 0.981 | S. cerevisiae deletion strains, locus YKL160W, strain elf1, hits give low values 0.971 | S. cerevisiae deletion strains, locus YKL190W, strain CNB1, hits give low values 0.989 | S. cerevisiae deletion strains, locus YKR001C, strain vps1, hits give low values 0.995 | S. cerevisiae deletion strains, locus YKR026C, strain gcn3, hits give low values 0.995 | S. cerevisiae deletion strains, locus YKR091W, strain srl3, hits give low values 1 | S. cerevisiae deletion strains, locus YLL001W, strain dnm1, hits give low values 0.996 | S. cerevisiae deletion strains, locus YLL026W, hits give low values 0.991 | S. cerevisiae deletion strains, locus YLL041C, strain sdh2, hits give low values 1.01 | S. cerevisiae deletion strains, locus YLR027C, strain aat2, hits give low values 0.997 | S. cerevisiae deletion strains, locus YLR039C, strain RIC1, hits give low values 0.981 | S. cerevisiae deletion strains, locus YLR058C, strain SHM2, hits give low values 0.988 | S. cerevisiae deletion strains, locus YLR102C, strain apc9, hits give low values 0.982 | S. cerevisiae deletion strains, locus YLR113W, strain HOG1, hits give low values 0.998 | S. cerevisiae deletion strains, locus YLR221C, strain rsa3, hits give low values 1 | S. cerevisiae deletion strains, locus YLR258W, strain gsy2, hits give low values 0.997 | S. cerevisiae deletion strains, locus YLR262C, strain YPT6 (second series), hits give low values 0.946 | S. cerevisiae deletion strains, locus YLR262C, strain YPT6, hits give low values 0.967 | S. cerevisiae deletion strains, locus YLR268W, strain sec22, hits give low values 0.989 | S. cerevisiae deletion strains, locus YLR320W, strain mms22, hits give low values 0.955 | S. cerevisiae deletion strains, locus YLR330W, strain CHS5, hits give low values 0.997 | S. cerevisiae deletion strains, locus YLR342W, strain FKS1 (second series), hits give low values 1.02 | S. cerevisiae deletion strains, locus YLR342W, strain FKS1, hits give low values 0.976 | S. cerevisiae deletion strains, locus YLR357W, strain rsc2, hits give low values 0.99 | S. cerevisiae deletion strains, locus YLR370C, strain arc18, hits give low values 1.01 | S. cerevisiae deletion strains, locus YLR371W, strain rom2, hits give low values 0.989 | S. cerevisiae deletion strains, locus YLR384C, strain iki3, hits give low values 0.986 | S. cerevisiae deletion strains, locus YLR418C, strain cdc73, hits give low values 0.999 | S. cerevisiae deletion strains, locus YML016C, strain PPZ1, hits give low values 0.994 | S. cerevisiae deletion strains, locus YML032C, strain rad52, hits give low values 0.973 | S. cerevisiae deletion strains, locus YML120C, strain ndi1, hits give low values 1.01 | S. cerevisiae deletion strains, locus YML124C, strain tub3, hits give low values 0.987 | S. cerevisiae deletion strains, locus YMR058W, strain fet3, hits give low values 1.02 | S. cerevisiae deletion strains, locus YMR078C, strain ctf18, hits give low values 0.999 | S. cerevisiae deletion strains, locus YMR125W, strain sto1, hits give low values 1.02 | S. cerevisiae deletion strains, locus YMR129W, hits give low values 0.999 | S. cerevisiae deletion strains, locus YMR205C, strain PFK2, hits give low values 0.983 | S. cerevisiae deletion strains, locus YMR223W, strain ubp8, hits give low values 0.993 | S. cerevisiae deletion strains, locus YMR231W, strain pep5, hits give low values 1.01 | S. cerevisiae deletion strains, locus YMR307W, strain GAS1, hits give low values 1.12 | S. cerevisiae deletion strains, locus YNL067W, strain RPL9B, hits give low values 0.997 | S. cerevisiae deletion strains, locus YNL071W, strain lat1, hits give low values 0.989 | S. cerevisiae deletion strains, locus YNL183C, strain NPR1, hits give low values 0.95 | S. cerevisiae deletion strains, locus YNL209W, strain ssb2, hits give low values 0.996 | S. cerevisiae deletion strains, locus YNL233W, strain BNI4, hits give low values 1.02 | S. cerevisiae deletion strains, locus YNL248C, strain rpa49, hits give low values 1.01 | S. cerevisiae deletion strains, locus YNL250W, strain rad50, hits give low values 0.987 | S. cerevisiae deletion strains, locus YNL271C, strain bni1, hits give low values 0.99 | S. cerevisiae deletion strains, locus YNL298W, strain CLA4, hits give low values 0.999 | S. cerevisiae deletion strains, locus YNL307C, strain MCK1, hits give low values 0.992 | S. cerevisiae deletion strains, locus YNL322C, strain KRE1 (second series), hits give low values 0.996 | S. cerevisiae deletion strains, locus YNL322C, strain KRE1, hits give low values 0.993 | S. cerevisiae deletion strains, locus YNR049C, strain mso1, hits give low values 1 | S. cerevisiae deletion strains, locus YNR052C, strain pop2, hits give low values 1.01 | S. cerevisiae deletion strains, locus YOL006C, strain TOP1, hits give low values 1.17 | S. cerevisiae deletion strains, locus YOL012C, strain htz1 0.746 | S. cerevisiae deletion strains, locus YOL147C, strain pex11, hits give low values 0.988 | S. cerevisiae deletion strains, locus YOR001W, strain rrp6, hits give low values 1 | S. cerevisiae deletion strains, locus YOR061W, strain CKA2, hits give low values 0.965 | S. cerevisiae deletion strains, locus YOR069W, strain VPS5, hits give low values 0.991 | S. cerevisiae deletion strains, locus YOR070C, strain gyp1, hits give low values 0.996 | S. cerevisiae deletion strains, locus YOR080W, strain dia2, hits give low values 1.01 | S. cerevisiae deletion strains, locus YOR083W, strain WHI5, hits give low values 0.927 | S. cerevisiae deletion strains, locus YOR106W, strain vam3, hits give low values 0.97 | S. cerevisiae deletion strains, locus YOR136W, strain idh2, hits give low values 0.972 | S. cerevisiae deletion strains, locus YOR144C, strain elg1, hits give low values 0.994 | S. cerevisiae deletion strains, locus YOR184W, strain ser1, hits give low values 0.982 | S. cerevisiae deletion strains, locus YOR231W, strain MKK1, hits give low values 1.01 | S. cerevisiae deletion strains, locus YOR265W, strain rbl2, hits give low values 0.994 | S. cerevisiae deletion strains, locus YOR270C, strain vph1, hits give low values 0.94 | S. cerevisiae deletion strains, locus YOR290C, strain snf2, hits give low values 0.991 | S. cerevisiae deletion strains, locus YOR316C, strain cot1, hits give low values 0.986 | S. cerevisiae deletion strains, locus YPL051W, strain arl3, hits give low values 0.998 | S. cerevisiae deletion strains, locus YPL055C, strain LGE1, hits give low values 1.04 | S. cerevisiae deletion strains, locus YPL078C, strain atp4, hits give low values 0.962 | S. cerevisiae deletion strains, locus YPL106C, strain sse1, hits give low values 0.994 | S. cerevisiae deletion strains, locus YPL240C, strain hsp82, hits give low values 0.991 | S. cerevisiae deletion strains, locus YPL241C, strain CIN2, hits give low values 0.986 | S. cerevisiae deletion strains, locus YPL256C, strain CLN2, hits give low values 1.01 | S. cerevisiae deletion strains, locus YPR119W, strain clb2, hits give low values 0.981 | S. cerevisiae deletion strains, locus YPR141C, strain kar3, hits give low values 0.983 | S. cerevisiae deletion strains, locus YPR163C, strain tif3, hits give low values 1 | S. cerevisiae deletion strains, locus YPR167C, strain met16, hits give low values 0.976 | S. cerevisiae deletion strains, strain wtn01, hits give low values 0.981 | S. cerevisiae strains, strain wild type, hits give low values 1
